Source: PubChem BioAssay AID651814 (National Center for Advancing Translational Sciences (NCATS), 2012)
Among all 2,100 compounds or so, about 590 (28%) were called active. Roughly 42% stayed inconclusive and do not appear here. Calls follow the shape of the dose curve; as a rule, active = well fitted inhibition curve with a large enough effect; inconclusive = small, poorly fitted or top-dose-only effect; inactive = flat fitted curve, though single readings scatter. The list shows a part of the results.

Target: DNA dC->dU-editing enzyme APOBEC-3F (Homo sapiens) (UniProt Q8IUX4)
Test: qHTS for inhibitors of Vif-A3F interactions: Cherry picks; also: nearly all actives have a fitted effect of over 70% in size;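 as to Max response: % of control where 0% means no effect; active compounds raise eYFP fluorescence by blocking Vif-driven A3F loss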
Conditions: HeLa A3F-eYFP + Vif (tagged APOBEC3F with the HIV-1 protein that degrades it), eYFP fluorescence, 24 h
Outline: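 Read-out: yellow fluorescence (ex 488 nm, em 500-530 nm) by laser-scanning cytometer after 24 h compound exposure, several concentrations, at 37 deg C. Cells: HeLa line stably co-expressing Vif and C-terminally eYFP-tagged A3F; MG132 served as positive control.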
Potency is read from the fitted curve at half-maximal effect.

DNA dC->dU-editing enzyme APOBEC-3F (Homo sapiens), sequence (Q8IUX4 whole entry, looked up): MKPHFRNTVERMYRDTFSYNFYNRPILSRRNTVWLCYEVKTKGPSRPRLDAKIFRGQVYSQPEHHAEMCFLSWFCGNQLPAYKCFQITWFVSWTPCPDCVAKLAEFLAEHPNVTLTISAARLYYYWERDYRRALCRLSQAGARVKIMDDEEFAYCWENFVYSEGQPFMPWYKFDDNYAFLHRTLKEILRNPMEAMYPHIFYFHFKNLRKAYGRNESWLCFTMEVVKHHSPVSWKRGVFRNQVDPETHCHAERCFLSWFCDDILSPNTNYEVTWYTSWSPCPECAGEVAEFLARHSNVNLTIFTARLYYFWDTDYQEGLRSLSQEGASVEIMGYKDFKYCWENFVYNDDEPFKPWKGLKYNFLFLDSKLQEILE

Max response, inactive:
O=C(N/N=C/c1c(O)n(-c2ccc(Cl)cn2)c(=O)c2ccccc12)c1ccncc1 -9.07%
Cc1ccc(/C=N/NC(=O)c2nc3nc(C)cc(C)n3n2)cc1 1.02%
COc1cccc(/C=N/n2c(C3CCCCC3)n[nH]c2=S)c1O 2.43%
O=C(Nc1ccc(Cl)cc1)Nc1ccon1 -9.41%
CSc1ccccc1NC(=O)COC(=O)/C=C/c1ccco1 -23.1%
O=C1/C(=C\c2ccc(O)c(O)c2)SC(=S)N1Cc1ccccc1 -22.4%
C/C(=N\NC(=S)NC(C)C)c1ccc(C(C)(C)C)cc1 -1.78%
CCOC(=O)c1ccc(NC(=O)Cn2ncc(Cl)c(Cl)c2=O)cc1 -29.1%
CC1Cc2cc(S(=O)(=O)CCC(=O)NCc3ccc(Cl)cc3)ccc2N1C(=O)C1CC1 (centres undefined) -29.5%
O=C(O)CSc1cc(NS(=O)(=O)c2cccc([N+](=O)[O-])c2)c2ccccc2c1O -12.8%
CC1C/C(=C/c2cccs2)C(=O)/C(=C/c2cccs2)C1 (centres undefined) -0.33%
CCn1c(O)c(/C=N/NC(=O)c2ccncc2)c(=O)n(CC)c1=S -6.26%
COC(=O)C1C2CC3c4[nH]c5cc(OC)ccc5c4CCN3CC2CC(OC2CCCCO2)C1OC (centres undefined) -12.1%
CCCOc1cc(N(CC)CC)ccc1/C=C(/C#N)c1nc2ccc(C)cc2[nH]1 0.514%
S=C(NC1CCCCC1)N(CCc1ccccc1)CCc1ccccc1 -2.16%
COC(=O)c1cnc(Nc2cc(C)ccc2OC)c2ccccc12 -22%
COc1cc(C=C2C(=O)c3ccccc3C2=O)cc(OC)c1OC -7.21%
C(=C\c1ccco1)/C1=NN(c2ccccc2)C(c2ccco2)C1 (centres undefined) -27.8%
O=C(Nc1nc2ccccc2s1)c1ccc([N+](=O)[O-])o1 -26.2%
NC(=O)c1ccc(NC(=O)C#Cc2ccccc2)cc1 -20.2%
CCOC(=O)c1ccc(Nc2nc3ccccc3nc2NS(=O)(=O)c2ccc(Cl)cc2)cc1 -8.48%
Cc1ccc2nc3c(cc(S(=O)(=O)c4ccccc4)c(=N)n3Cc3ccco3)c(=O)n2c1 -15.4%
CS(=O)(=O)Nc1ccc(C2=NN(S(C)(=O)=O)C(c3ccc4nccnc4c3)C2)cc1 (centres undefined) -7.65%
O=C(COc1ccccc1-c1ccccc1)NN=C1CCCC1 -15.6%
CCCOc1ccc2cc(C(=O)NCc3ccccc3)c(=O)oc2c1 -1.07%
CC(C)c1ccc(C(=O)NCCCNC(=O)c2cnccn2)cc1 1.42%
CCCCCCc1cc2cc(-c3nnc(-c4ccccc4O)o3)c(=O)oc2cc1O 6.08%
CCN(CC)c1nc2cc(OC)ccc2cc1C#N -15.5%

Potency, active:
Cc1cccc2[nH]cc(/C=C3/C=Nc4ccccc43)c12 23.1 µM
Nc1c(C(=O)c2ccc(Cl)cc2)sc2nc3c(cc12)CCC3 23.1 µM
CC1=CN2C(=N)/C(=C/c3ccc([N+](=O)[O-])o3)C(=O)N=C2S1 14 µM
CN1/C(=C\C=C2/SC(=S)NC2=O)C(C)(C)c2ccccc21 4.44 µM
O=C(Cc1nc2ccccc2[nH]c1=O)c1ccc(Cl)cc1 18.4 µM
COc1ccc2oc(=O)c(-c3nc4ccccc4o3)cc2c1 20.6 µM
Cc1cc2ccccn2c1C(=O)c1ccc([N+](=O)[O-])o1 11.6 µM
N#C/C(=C/c1ccc(N2CCCCC2)o1)c1cccc(F)c1 5.17 µM
CN1CCCc2cc(/C=C/c3ccnc4ccccc34)ccc21 4.11 µM
Fc1ccc(CNc2nc3ccccc3n3nnnc23)cc1 23.1 µM
CCOC(=O)c1cc(-c2ccccc2)sc1NC(=S)Nc1cc(C)ccn1 8.2 µM
CN1/C(=C/C=C(C#N)C#N)C(C)(C)c2ccccc21 18.4 µM
COc1ccc(-n2c(O)c(/C=N/NS(=O)(=O)c3ccc(C)c([N+](=O)[O-])c3)c3ccccc3c2=O)cc1OC 14.6 µM
O=[N+]([O-])c1ccc(/C=C/C2=NN(c3ccccc3)C(c3ccco3)C2)o1 (centres undefined) 2.59 µM
Cc1cc(/C=C/c2ccnc3ccccc23)ccc1N 14.6 µM
C[n+]1ccc(/C=C/c2cc[n+](C)c3ccccc23)c2ccccc21 11.6 µM
CCN(CC)c1ccc2cc(-c3nc4ccccc4n3C)c(=O)oc2c1 4.11 µM
CCN(Cc1ccccc1)c1ccc(/C=C/c2nccc3ccccc23)cc1 20.6 µM
COc1ccc(C(=O)c2sc3nc(-c4ccc(C)cc4)cc(C(F)(F)F)c3c2N)cc1 8.2 µM
N#C/C(=C\c1ccc([N+](=O)[O-])o1)c1nc2ccccc2[nH]1 5.17 µM
Cn1cc(/C=C/c2ccc3ccccc3n2)c2ccccc21 20.6 µM
